Results from PubChem BioAssay (NCI).
About 83,000 compounds went through this panel and 20% of them were active in at least one assay; those are over-represented in the sample as a whole.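 Testing used 96-well plates and a 48-hour single-concentration exposure. Example: -40 means 40% of the starting cells died.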 The source made the active and inactive calls. The calls were made as follows: active = growth percent below 10; inactive = the rest.

System: SR leukemia
Experiment: NCI-60 one-dose screen, 48 h (100 = growth as untreated, 0 = no growth, -100 = all killed)
Details: 10 µM unless noted

Structure (SMILES)	growth
O=C1CN(Cc2ccc(C(=O)NO)cc2)C(=O)[C@@H](Cc2ccccc2)N1	113% (inactive)
COc1ncc(-c2ccc3nccc(C#CCCCCC(=O)NO)c3c2)cc1NS(=O)(=O)c1ccc(F)cc1F	-24.5% (active)
CCCCCN(CCCCC)CCCCCCCCN1CCCc2ccccc21	21.5% (inactive)
CC1Cc2c(Cl)ncnc2N(C)c2ccc(O)cc21 (stereo not drawn)	90.3% (inactive)
FC(F)(F)c1ccc2c(c1)Sc1ccccc1N2	89.5% (inactive)
Cc1ccc2c(n1)C(=O)C(Cl)=C(Nc1ccc(N3CCN(C)CC3)cc1)C2=O	-5.05% (active)
CCOc1cc(/C=N\NC(=O)N/N=C/c2ccc(O)c(OCC)c2)ccc1O	12.2% (inactive)
C1=C[C@H]2O[C@@H]1c1ccc3[nH]ccc3c12	84.6% (inactive)
CC1(C)CC[C@]2(C(=O)O)CC[C@]3(C)[C@H](CC[C@@H]4[C@@]5(C)CCC(=O)C(C)(C)[C@@H]5CC[C@]43C)[C@H]2[C@H]1OC(=O)C(F)(F)F	14.6% [100 µM] (inactive)
[2H]C1([2H])CCN(C(=O)C2CC2)c2cc(NS(=O)(=O)c3ccc(-c4cccc(C(N)=O)c4)cc3)ccc21	38.1% (inactive)
CCOC(=O)c1sc2nc(-c3cc(OC)c(OC)c(OC)c3)nc(N3CCOCC3)c2c1C	41.8% (inactive)
O=C(CCN1CCCCC1)c1ccc(Cl)cc1	112% (inactive)
O=C1CC(C(F)(F)F)Cc2nc3ccc(Br)cc3cc21 (stereo not drawn)	75.2% (inactive)
NC(=O)c1cccc(-c2ccc(S(=O)(=O)Nc3ccc4c(c3)N(C(=O)C3CC3)CCC4)cc2)c1	50.5% (inactive)
CCOC(=O)CCC[P+](c1ccccc1)(c1ccccc1)c1ccccc1	59.5% (inactive)
CCC(Br)(CC)C(=O)c1ccc(OCC(=O)O)c(Cl)c1Cl	120% (inactive)
C#C[C@]1(O)CC[C@H]2[C@@H]3CC=C4c5nc(Nc6ccccc6[N+](=O)[O-])sc5CC[C@]4(C)[C@H]3CC[C@@]21C	30.2% (inactive)
O=C(N/N=C\c1cc(Cl)ccc1O)N/N=C/c1cc(Cl)ccc1O	35.4% (inactive)

Structure (SMILES)	growth
C=C(C)[C@@H]1CC[C@]2(C(=O)NCCNCCNC(=O)OC(C)(C)C)CC[C@]3(C)[C@H](CC[C@@H]4[C@@]5(C)CCC(=O)C(C)(C)[C@@H]5CC[C@]43C)[C@@H]12	52.4% [100 µM] (inactive)
Cc1cc(C)c(O)c(CNCCCNCc2cc(C)cc(C)c2O)c1	-30.5% (active)
O=C(Nc1ccc(C(=O)/C=C/c2ccc(N3CCOCC3)cc2)cc1)Nc1ccc([N+](=O)[O-])cc1	94.1% (inactive)
C[C@H]1[C@H](C)CC[C@]2(C(=O)N3CCN(C)CC3)CC[C@]3(C)C(=CC[C@@H]4[C@@]5(C)C/C(=C/c6ccco6)C(=O)C(C)(C)[C@@H]5CC[C@]43C)[C@H]12	32% [100 µM] (inactive)
Nc1nc(Cl)c2ncn(Cc3cc4c(cc3I)OCO4)c2n1	9.76% (active)
CC1(C)OC2[C@@H](CNC(=O)NC(=O)NC(=O)CI)O[C@@H](n3cnc4c(NC(=O)Nc5ccccc5)ncnc43)[C@H]2O1 (stereo partly drawn)	-50.8% (active)
Fc1cc2[nH]ncc2c2c3c(c(-c4cn[nH]c4C(F)(F)F)nc12)C1CCC3C1 (stereo not drawn)	5.5% (active)
CC1Cc2c(Cl)ncnc2N(C)c2ccccc21 (stereo not drawn)	6.5% (active)
C=C(C)[C@@H]1CC[C@]2(COCCCN)CC[C@]3(C)[C@H](CC[C@@H]4[C@@](C)(CCCNCCCN)[C@H](C(=C)C)CC[C@]43C)[C@@H]12	44.4% [100 µM] (inactive)
CCCCCCSc1ncnc2nc[nH]c12	85.2% (inactive)
C[C@@H]1C[C@H]2C(=O)O[C@@H](C)[C@H](NC(=O)[C@H](Cc3cc(F)cc(F)c3)NC(=O)Nc3ccc(C4CC4)cc3F)C(=O)N3CCC[C@H]3C(=O)N3CCCC[C@H]3C(=O)N[C@@H](C)C(=O)N2C1	27.8% (inactive)
COc1cc2c(cc1OC(C)=O)C(=O)CCCC2	121% (inactive)
COc1ccc(CC(C#N)c2ccc(Cl)cc2)cc1 (stereo not drawn)	36.3% (inactive)
COc1ccc(N(c2nc(-c3ccc([N+](=O)[O-])cc3)cs2)C(C)C)cc1	66.5% (inactive)
C=C(C)[C@@H]1CC[C@]2(C)[C@H](CC[C@@H]3[C@@H]([C@@](C)(O)CCC=C(C)C)CC[C@]32C)[C@@]1(C)CCC(=O)O	21.4% [100 µM] (inactive)
Cc1cnc(N)nc1OCCNC(=O)c1cccc(-c2ccc(S(=O)(=O)Nc3ccc4c(c3)N(C(=O)C3CC3)CCC4)cc2)c1	104% (inactive)
Fc1cc2[nH]ncc2c2c3c(c(-c4cn[nH]c4)nc12)CCCC3	13.8% (inactive)

System: RPMI-8226 leukemia
Experiment: as above
Details: 10 µM unless noted

Structure (SMILES)	growth
O=C1CN(Cc2ccc(C(=O)NO)cc2)C(=O)[C@@H](Cc2ccccc2)N1	102% (inactive)
COc1ncc(-c2ccc3nccc(C#CCCCCC(=O)NO)c3c2)cc1NS(=O)(=O)c1ccc(F)cc1F	-25.1% (active)
CCCCCN(CCCCC)CCCCCCCCN1CCCc2ccccc21	84.1% (inactive)
CC1Cc2c(Cl)ncnc2N(C)c2ccc(O)cc21 (stereo not drawn)	68.5% (inactive)
FC(F)(F)c1ccc2c(c1)Sc1ccccc1N2	92.7% (inactive)
Cc1ccc2c(n1)C(=O)C(Cl)=C(Nc1ccc(N3CCN(C)CC3)cc1)C2=O	-32.6% (active)
CCOc1cc(/C=N\NC(=O)N/N=C/c2ccc(O)c(OCC)c2)ccc1O	32.8% (inactive)
C1=C[C@H]2O[C@@H]1c1ccc3[nH]ccc3c12	93.8% (inactive)
CC1(C)CC[C@]2(C(=O)O)CC[C@]3(C)[C@H](CC[C@@H]4[C@@]5(C)CCC(=O)C(C)(C)[C@@H]5CC[C@]43C)[C@H]2[C@H]1OC(=O)C(F)(F)F	-42.9% [100 µM] (active)
[2H]C1([2H])CCN(C(=O)C2CC2)c2cc(NS(=O)(=O)c3ccc(-c4cccc(C(N)=O)c4)cc3)ccc21	37.1% (inactive)
CCOC(=O)c1sc2nc(-c3cc(OC)c(OC)c(OC)c3)nc(N3CCOCC3)c2c1C	9.94% (active)
O=C(CCN1CCCCC1)c1ccc(Cl)cc1	85.8% (inactive)
O=C1CC(C(F)(F)F)Cc2nc3ccc(Br)cc3cc21 (stereo not drawn)	77.5% (inactive)
NC(=O)c1cccc(-c2ccc(S(=O)(=O)Nc3ccc4c(c3)N(C(=O)C3CC3)CCC4)cc2)c1	43.7% (inactive)
CCOC(=O)CCC[P+](c1ccccc1)(c1ccccc1)c1ccccc1	41.9% (inactive)
CC1(C)CC[C@]2(C(=O)O)CC[C@]3(C)C(=CC[C@@H]4[C@@]5(C)C/C(=C/c6cccnc6)[C@H](O)C(C)(C)[C@@H]5CC[C@]43C)[C@@H]2C1	-12% [100 µM] (active)
CCC(Br)(CC)C(=O)c1ccc(OCC(=O)O)c(Cl)c1Cl	121% (inactive)
C#C[C@]1(O)CC[C@H]2[C@@H]3CC=C4c5nc(Nc6ccccc6[N+](=O)[O-])sc5CC[C@]4(C)[C@H]3CC[C@@]21C	1.11% (active)
O=C(N/N=C\c1cc(Cl)ccc1O)N/N=C/c1cc(Cl)ccc1O	29.4% (inactive)

Structure (SMILES)	growth
C=C(C)[C@@H]1CC[C@]2(C(=O)NCCNCCNC(=O)OC(C)(C)C)CC[C@]3(C)[C@H](CC[C@@H]4[C@@]5(C)CCC(=O)C(C)(C)[C@@H]5CC[C@]43C)[C@@H]12	22.2% [100 µM] (inactive)
Cc1cc(C)c(O)c(CNCCCNCc2cc(C)cc(C)c2O)c1	28.5% (inactive)
O=C(Nc1ccc(C(=O)/C=C/c2ccc(N3CCOCC3)cc2)cc1)Nc1ccc([N+](=O)[O-])cc1	77% (inactive)
C[C@H]1[C@H](C)CC[C@]2(C(=O)N3CCN(C)CC3)CC[C@]3(C)C(=CC[C@@H]4[C@@]5(C)C/C(=C/c6ccco6)C(=O)C(C)(C)[C@@H]5CC[C@]43C)[C@H]12	19.5% [100 µM] (inactive)
Nc1nc(Cl)c2ncn(Cc3cc4c(cc3I)OCO4)c2n1	34.8% (inactive)
CC1(C)OC2[C@@H](CNC(=O)NC(=O)NC(=O)CI)O[C@@H](n3cnc4c(NC(=O)Nc5ccccc5)ncnc43)[C@H]2O1 (stereo partly drawn)	64.2% (inactive)
Fc1cc2[nH]ncc2c2c3c(c(-c4cn[nH]c4C(F)(F)F)nc12)C1CCC3C1 (stereo not drawn)	7.73% (active)
CC1Cc2c(Cl)ncnc2N(C)c2ccccc21 (stereo not drawn)	12.2% (inactive)
C=C(C)[C@@H]1CC[C@]2(COCCCN)CC[C@]3(C)[C@H](CC[C@@H]4[C@@](C)(CCCNCCCN)[C@H](C(=C)C)CC[C@]43C)[C@@H]12	-53.4% [100 µM] (active)
CCCCCCSc1ncnc2nc[nH]c12	84.8% (inactive)
C[C@@H]1C[C@H]2C(=O)O[C@@H](C)[C@H](NC(=O)[C@H](Cc3cc(F)cc(F)c3)NC(=O)Nc3ccc(C4CC4)cc3F)C(=O)N3CCC[C@H]3C(=O)N3CCCC[C@H]3C(=O)N[C@@H](C)C(=O)N2C1	14% (inactive)
O=[N+]([O-])c1ccc(O)c(-c2nc3ccccc3s2)c1	51.1% (inactive)
COc1cc2c(cc1OC(C)=O)C(=O)CCCC2	109% (inactive)
COc1ccc(CC(C#N)c2ccc(Cl)cc2)cc1 (stereo not drawn)	85% (inactive)
COc1ccc(N(c2nc(-c3ccc([N+](=O)[O-])cc3)cs2)C(C)C)cc1	52.7% (inactive)
C=C(C)[C@@H]1CC[C@]2(C)[C@H](CC[C@@H]3[C@@H]([C@@](C)(O)CCC=C(C)C)CC[C@]32C)[C@@]1(C)CCC(=O)O	0.565% [100 µM] (active)
CCOc1ccc(S(=O)(=O)Nc2ccc3c(c2)N(S(=O)(=O)CC)CCC3)cc1	77.1% (inactive)
Cc1cnc(N)nc1OCCNC(=O)c1cccc(-c2ccc(S(=O)(=O)Nc3ccc4c(c3)N(C(=O)C3CC3)CCC4)cc2)c1	42.7% (inactive)
Fc1cc2[nH]ncc2c2c3c(c(-c4cn[nH]c4)nc12)CCCC3	1.77% (active)
